Measured values published in PubChem BioAssay AID1476 (National Center for Advancing Translational Sciences (NCATS), 2009).
Several values for one entry are separate records, joined by “and”; a condition that tells them apart may be missing. Equal values may be shown once. In all, about 200,000 compounds went through this assay and about 4,500 (2.2%) were called active. Not shown: some 12% with an inconclusive outcome. The call rests on the fitted dose curve; in most records, active means well fitted inhibition curve with a large enough effect; inconclusive means small, poorly fitted or top-dose-only effect, or effect the other way; inactive means flat fitted curve, though single readings scatter. For the sample, actives were picked, then their nearest neighbours and some compounds at random.

The compounds below were run against Cruzipain (Trypanosoma cruzi) (UniProt P25779) (assay: qHTS Assay for Promiscuous and Specific Inhibitors of Cruzain (without detergent)). Settings: purified cruzain, Z-FR-AMC fluorescence, no detergent.
Cruzipain (Trypanosoma cruzi), sequence (P25779 123-467 limits assumed): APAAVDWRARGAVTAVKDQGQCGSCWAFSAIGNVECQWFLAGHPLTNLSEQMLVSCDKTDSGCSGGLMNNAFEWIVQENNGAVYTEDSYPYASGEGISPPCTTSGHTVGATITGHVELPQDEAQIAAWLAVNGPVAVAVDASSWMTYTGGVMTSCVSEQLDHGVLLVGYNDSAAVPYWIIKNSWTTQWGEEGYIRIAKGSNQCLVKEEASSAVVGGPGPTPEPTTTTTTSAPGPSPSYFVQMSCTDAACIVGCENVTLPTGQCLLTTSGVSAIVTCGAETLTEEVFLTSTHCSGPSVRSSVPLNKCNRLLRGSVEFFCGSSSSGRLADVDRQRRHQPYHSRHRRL
Procedure: Cruzain is a cysteine protease from the tropical parasite Trypanosoma cruzi. Dual qHTS experiment was performed against the NCGC compound collection in order to 1) identify novel inhibitors of the enzyme and 2) profile the compound collection for promiscuous inhibitors operating via colloidal aggregation (by performing detergent-free and detergent-containing comparison screens). Cruzain was assayed by the use of fluorogenic coumarin-based substrate Z-FR-AMC: proteolytic cleavage releases AMC, whose fluorescence is measured at 360 nm excitation and 450 nm emission. Purified cruzain was supplied by the labs of Prof. James McKerrow and Brian Shoichet, UC San Francisco.
This assay had 0.00005% Triton X-100 concentration. See also releated assay "qHTS Assay for Promiscuous and Specific Inhibitors of Cruzain (with detergent)" with 0.01% Triton X-100.
See following references for additional details:
Assay Provider: Shoichet, Brian; University of California, San Fancisco
Screening Center PI: Austin, C.P.
Screening Center: NIH Chemical Genomics Center [NCGC]
Buffer: 100 mM Sodium Acetate, pH 5.5, 5 mM DTT, Triton X-100 concentration: 0.01%.
Buffer in columns 3 and 4 as negative control (no enzyme).
Substrate solution: 2 uM final concentration of Z-FR-AMC (catalog number I-1160, Bachem) dispensed throughout the plate.
Enzyme: 1.5 nM Cruzain final concentration in columns 1, 2, 5-48. Column 1 is neutral (100% activity). Column 2 contained titration of covalent inhibitor K11777, starting concentration 1 mM, then 1:2 dilution in duplicate).
Three uL of enzyme or buffer were dispensed to 1536-well Greiner black solid bottom plates. Compounds and controls (23 nL) were transferred via Kalypsys PinTool. The plates were incubated for 15 min at room temperature, and then 1 uL of substrate solution was added to start the reaction. The plates were immediately transferred to and read 4 times every 30 seconds for 2 min on ViewLux High-throughput CCD imager (Perkin-Elmer) using 360 nm excitation and 450 nm emission fluorescence protocol. The fluorescence intensity difference between the third and the first time points (time lapse of 60 seconds) was used to compute reaction progress.
Further: nearly all actives have a fitted effect of over 40% in size.
Potency means the concentration at half of the fitted maximal effect.

Structure (SMILES)	max response, negative = inhibition	Potency
Cc1ccc2nc(COc3cccc(NC(=O)c4ccccc4Cl)c3)cc(=O)n2c1	-3.57% (inactive)	
Cc1nc(SCC(=O)Nc2cc(C)on2)c2c(C)c(C)sc2n1	-4.16% (inactive)	
Cc1nn(CC(=O)Nc2nc3ccccc3s2)c(C)c1[N+](=O)[O-]	-6.47% (inactive)	
Cn1c(=O)n(C)c2cc(NS(=O)(=O)c3ccc(F)cc3)ccc21	-10.1% (inactive)	
CO/N=C(/CS(=O)(=O)c1ccc(Br)cc1)c1ccc(OC)cc1	0.45% (inactive)	
Cc1ccc(NC(=O)CN2C(=O)C(c3ccc(F)cc3)=NC23CCCCCC3)c(C)c1	4.08% (inactive)	
CCCCCC(=O)Nc1ccc(C(=O)N/N=C/c2ccc([N+](=O)[O-])cc2)cc1	-23.1% (inactive)	
O=C(Nc1cccc([N+](=O)[O-])c1)c1ccc2c(c1)OCO2	4.82% (inactive)	
CC(=O)Nc1cccc(NC(=O)c2c(-c3ccccc3)noc2C)c1	2.43% (inactive)	
c1ccc2c(c1)-c1ccccc1C2N1CC2CCC(CC2)C1	1.3% (inactive)	
COc1ccc(C(=O)NNS(=O)(=O)c2ccc(C)cc2)cc1	-9.3% (inactive)	
CC1Cc2ccccc2N1C(=O)CSc1nc2ccccc2o1 (configuration not stated)	-7.1% (inactive)	
COc1ccc(CCNC(=O)CCCCn2c(=O)c3ccccc3n(Cc3ccccc3C)c2=O)cc1OC	-7.48% (inactive)	
Cc1cnc(C(=O)OCC(=O)Nc2ccc(Cl)cc2Cl)cn1	-17.8% (inactive)	
Cc1ccc(-n2nc(C)c(C(=O)O)c2-n2cccc2)cc1	1.25% (inactive)	
Cc1cccc(-n2c(SCC(N)=O)nc3c(c2=O)C2(CCCCC2)Cc2ccccc2-3)c1	-0.318% (inactive)	
O=C(O)Cc1ccc(-c2ccccc2)cc1	-11.7% (inactive) and 9.66% (inactive)	
Cc1ccccc1OCc1nnc(SCC(=O)N2c3ccccc3Sc3ccc(Cl)cc32)o1		12.6 µM (active)
CCc1nn(CC(=O)N2CCN(c3cccc(C(F)(F)F)c3)CC2)c(=O)c2cc3occc3n12	-20.3% (inactive)	

Structure (SMILES)	max response, negative = inhibition	Potency
CCN(CCCNC(=O)c1cc2cc3cc(OC)ccc3nc2s1)c1ccccc1	0.913% (inactive)	
O=C(CC(c1cccs1)N1Cc2ccccc2C1=O)Nc1ccc(F)cc1F (configuration not stated)	-15.6% (inactive)	
c1ccc(-c2nnc(SCc3nc4ccccc4[nH]3)o2)cc1		12.6 µM (active)
COc1ccc(-c2oc3cc(OC)ccc3c2C(=O)c2ccc(C#N)cc2)cc1		12.6 µM (active)
COc1ccc(/C(C)=N/NC(=O)CCC(=O)Nc2ccc(Cl)cc2Cl)c(OC)c1	9.51% (inactive)	
CCOC(=O)c1c(NC(=O)/C=C/c2ccco2)sc(C)c1C	-4.04% (inactive)	
COc1ccc(CCNC(=O)CCCCn2c(=O)c3ccccc3n(Cc3ccccc3)c2=O)cc1OC	-0.815% (inactive)	
COC(=O)c1cc(NC(=O)CCc2c(C)nc3c4c(C)cc(C)nc4nn3c2C)cc(C(=O)OC)c1	-14.1% (inactive)	
COc1ccc(NC(=O)CSc2nccn2Cc2ccc3c(c2)OCO3)cc1	-5.6% (inactive)	
C=CC(=O)c1ccc2ccccc2c1		2.51 µM (active)
Cc1ccc(C2=N/C(=C\c3ccc(OS(=O)(=O)c4ccc(C)cc4)cc3)C(=O)O2)cc1		20 µM (active)
c1ccc2cc3c(NCCN4CCOCC4)ccnc3cc2c1		25.1 µM (active)
Cn1cc(/C=C/c2nc3ccccc3c(=O)n2-c2cccc([N+](=O)[O-])c2)c2ccccc21		10 µM (active)
O=C(CSc1oc(-c2ccco2)nc1S(=O)(=O)c1ccc(Cl)cc1)c1ccccc1	10.2% (inactive)	
O=C(Cn1ncc2c3ccccc3n(Cc3ccccc3)c2c1=O)NC1CCCCCC1	10.4% (inactive)	
Cc1c(C)n(Cc2ccc(Cl)cc2)c2ccc(C(=O)NCCc3ccc(S(N)(=O)=O)cc3)cc12	-27.4% (inactive)	
CCS(=O)(=O)N1Cc2ccccc2CC1C(=O)Nc1nc2ccc(F)cc2s1 (configuration not stated)		12.6 µM (active)
COc1ccc(C(=O)Nc2ccc(-n3nncc3-c3ccccc3)cc2)cc1OC	25.3% (inactive)	
N#Cc1nc(/C=C/c2ccc(F)cc2)oc1NC1CCCCC1	-7.33% (inactive)	

Structure (SMILES)	max response, negative = inhibition	Potency
Cc1ccc(NC(=S)NC(=O)/C=C/c2ccc(Cl)cc2)cc1		10 µM (active)
CCOc1ccc(CNC(=O)c2ccc3c(c2)nnn3C2CCCC2)cc1	-5.67% (inactive)	
CCOC(=O)c1ccc(-c2ccc(/C=C(\C#N)C(=O)Nc3ccc(OCC)cc3)o2)cc1	-8.32% (inactive)	
Cc1nc(NC(=O)CN(C)S(=O)(=O)c2ccc(Cl)cc2)sc1C	-3.63% (inactive)	
COc1ccc(OC)c(CNC(=O)Cn2nc(C)c3c(C)n(-c4ccccc4)nc3c2=O)c1	-8.59% (inactive)	
CC(=O)c1ccc(NS(=O)(=O)c2ccc(-c3cc(C)no3)s2)cc1	-22.1% (inactive)	
CCn1c(=O)cc(OCC(=O)Nc2cc(Cl)c(OC)cc2OC)c2ccccc21	0.57% (inactive)	
O=C(COc1ccccc1Cl)Nc1ccc2nc(SCC(=O)N3CCCC3)sc2c1	-3.05% (inactive)	
COc1ccc(CN2CCn3ncc(C(=O)Nc4ccc(Cl)cc4Cl)c3C2=O)cc1		5.01 µM (active)
COC(=O)C(NC(=O)c1ccc(OC)cc1)(Nc1ncc(S(=O)(=O)c2ccc([N+](=O)[O-])cc2)s1)C(F)(F)F (configuration not stated)	-9.17% (inactive)	
O=C(COC(=O)CCc1c[nH]c(=O)[nH]1)Nc1ccccc1Cl	-19.9% (inactive)	
COc1ccc2[nH]c(C)c(CCN(Cc3cccs3)C(=S)Nc3ccccc3OC)c2c1		15.8 µM (active)
COCCNC(=O)CSc1c(C)cnc2c1c(=O)n(C)c(=O)n2C	7.18% (inactive)	
Cc1ccc2onc(CC(=O)N3CCN(c4ccc(Cl)cc4)CC3)c2c1	7.92% (inactive)	
CCCCn1c(=N)c(S(=O)(=O)c2ccccc2)cc2c(=O)n3cccc(C)c3nc21	14.5% (inactive)	
N#Cc1cc([N+](=O)[O-])ccc1Oc1cccc(/C=N/NC(=O)c2ccc(Cl)cc2)c1		20 µM (active)
Cc1ccc(S(=O)(=O)c2c(COC(=O)c3cccc(Cl)c3)c(-c3ccccc3)nn2C)cc1		25.1 µM (active)
CCOc1ccc(CNC(=O)c2cc(-c3ccc(Cl)s3)nc3ccccc23)cc1	-5.14% (inactive)	
CCCCN1CC(c2nc3ccccc3n2CCCCOc2ccc(C)cc2C)CC1=O (configuration not stated)	1.93% (inactive)	
